12 molecules from PubChem BioAssay (NCATS) can be followed below.

The nature of test [1]: qHTS profiling of the MIPE4 collection as inhibitors of Plasmodium falciparum (3D7) proliferation (AID 743344; call rule not given here;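 note: scaled between DMSO vehicle wells and 0.29 µM artemisinin as full inhibition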). The note with it: P. falciparum 3D7 in erythrocytes, SYBR Green DNA fluorescence, 72 h; at 28.5 µM unless noted. A digest of the protocol:
(§1)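 Parasite DNA was quantified by SYBR Green I fluorescence (ex 485, em 535 nm) after overnight lysis in saponin/Triton buffer at room temperature. Cultures at 0.3% parasitemia and 2.5% hematocrit were first exposed to compound for 72 h at 37 C; signals were normalised to artemisinin (0.29 uM) and vehicle wells.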
For orientation: In qHTS, concentration-response curves come from the screen itself.

Test [2] in a line: qHTS profiling of the MIPE4 collection as inhibitors of Plasmodium falciparum (DD2) proliferation (Rep 2) (AID 743346; call rule not given here). The note with it: P. falciparum Dd2 in erythrocytes, SYBR Green DNA, 72 h; at 28.5 µM unless noted. A digest of the protocol: as §1
Test [3] in a line: qHTS profiling of the MIPE4 collection as inhibitors of Plasmodium falciparum (HB3) proliferation (AID 743347; call rule not given here;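 note: plate controls were DMSO vehicle wells for no effect and artemisinin wells for full effect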). The note with it: P. falciparum HB3 in erythrocytes, SYBR Green DNA, 72 h; at 28.5 µM unless noted. In short, it runs like this: as §1
Test [4] can be described thus: qHTS for Inhibitors of the Functional Ribonucleoprotein Complex (vRNP) of Lassa (LASV) Arenavirus: LASV Primary Screen - GLuc reporter signal (AID 1347082; calls by dose curve; tested in HEK293 reporter line; note: % is set by controls: 0 for no effect and ±100 for the full control effect; nearly all actives have a fitted effect of over 60% in size).
The nature of test [5]: qHTS for Inhibitors of the Functional Ribonucleoprotein Complex (vRNP) of Lassa (LASV) Arenavirus: Viability assay - alamar blue signal for LASV Primary Screen (AID 1347083; calls by dose curve; tested in HEK293 reporter line; note: % is set by controls: 0 for no effect and ±100 for the full control effect; nearly all actives have a fitted effect of over 80% in size).
The nature of test [6]: qHTS for Inhibitors of the Functional Ribonucleoprotein Complex (vRNP) of Lymphocytic Choriomeningitis Arenaviruses (LCMV): Viability assay - alamar blue signal for LCMV Primary Screen (AID 1347085; calls by dose curve; tested in HEK293 reporter line; note: % is set by controls: 0 for no effect and ±100 for the full control effect; nearly all actives have a fitted effect of over 80% in size).
Test [7] deals with Nucleoprotein (Lymphocytic choriomeningitis virus (strain Armstrong)) (UniProt P09992). In words: qHTS for Inhibitors of the Functional Ribonucleoprotein Complex (vRNP) of Lymphocytic Choriomeningitis Arenaviruses (LCMV): LCMV Primary Screen - GLuc reporter signal (AID 1347086). Note: % is set by controls: 0 for no effect and ±100 for the full control effect; nearly all actives have a fitted effect of over 70% in size.
Test [8] can be described thus: Cytotoxicity counterscreen for inhibitors of SARS-CoV-2 cell entry (AID 1645845). Note: nearly all actives have a fitted effect of over 50% in size. A digest of the protocol:
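Counterscreen run in the same HEK293-ACE2 line as the pseudotyped-particle entry assay, without particles. Viability after 48 h at 37 C was read as ATP luminescence, scaled between cell-containing and cell-free wells.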
On the technique in general: The purpose of a counterscreen is to sort out artefacts and off-target activity.

A short description of test [9]: Primary qHTS to identify inhibitors of SARS-CoV-2 cell entry (AID 1645846). Note: nearly all actives have a fitted effect of over 45% in size. The following applies: activity change, negative = inhibition: at 57.1 µM (top of the series) unless noted. A digest of the protocol: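 Using luciferase-reporting pseudoviruses carrying Wuhan-Hu-1 spike, the screen tracks entry into stably ACE2-expressing cells over 48 hr. Activity is expressed relative to spike particles versus particles lacking any fusion protein.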

In test [10] the target is Alpha-galactosidase (Coffea arabica) (UniProt Q42656). In words: Counterscreen for Glucocerebrosidase Inhibitors: qHTS Assay for Coffee Bean alpha-Galactosidase at pH 4.5 (AID 957; active = well fitted curve in the direction sought with a large enough effect; an effect the other way counts as inactive or inconclusive;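 note: plate controls were enzyme alone for no effect and no enzyme for full effect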). A digest of the protocol:
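Enzyme is added first (2 nM final), then compounds titrated from 0.7 nM to 77 uM, then 80 uM 4-methylumbelliferyl alpha-D-galactopyranoside; after 20 min at room temperature a pH 10 NaOH/glycine stop precedes fluorescence reading at 365/440 nm.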

The target is the same in test [11]. In words: Counterscreen for Glucocerebrosidase Inhibitors: qHTS Assay for Coffee Bean alpha-Galactosidase at pH 5.9 (AID 998; active = well fitted curve in the direction sought with a large enough effect; an effect the other way counts as inactive or inconclusive;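 note: plate controls were uninhibited enzyme for no effect and no-enzyme basal signal for full effect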). A digest of the protocol: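 Enzyme 2 nM + cpd (0.7 nM–77 uM titration) + 4-MU-alpha-Gal 80 uM, pH 5.9 citrate/Tween-20, RT 20 min, NaOH/glycine stop pH 10, fluor 365/440. Normalized to no-enzyme and full-activity controls; Hill-fit AC50.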

Test [12] in a line: Validation screen for inhibitors of Lassa infection (AID 463096). Note: % is set by controls: 0 for no effect and ±100 for the full control effect.
The nature of test [13]: Inducers of the Endoplasmic Reticulum Stress Response (ERSR) in human glioma: Validation (AID 504836; active = well fitted curve in the direction sought with a large enough effect; an effect the other way counts as inactive or inconclusive; note: 0% is about no effect). A digest of the protocol: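 Stably transfected U87-MG glioma cells carrying a GRP78-based luciferase sensor; 16 h compound incubation. Luminescence end-point read 10 min after Bright-Glo addition at room temperature.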
Test [14] deals with Cytochrome P450 3A4 (Homo sapiens) (UniProt P08684). In words: qHTS Assay for Inhibitors and Substrates of Cytochrome P450 3A4 (AID 884; active = well fitted curve in the direction sought with a large enough effect; an effect the other way counts as inactive or inconclusive; note: potency is the fitted concentration of half-maximal effect; nearly all actives have a fitted effect of over 50% in size). In short, it runs like this: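 Luminescent readout of luciferin produced by CYP3A4 (20 nM) dealkylation of Luciferin-PPXE, 25 uM (its KM). NADPH-driven reaction ran 60 min at RT after 10 min compound preincubation; data scaled to 57 uM ketoconazole as 100% inhibition.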

The target is the same in test [15]. In words: qHTS Assay for Activators of Cytochrome P450 3A4 (AID 885; active = well fitted curve in the direction sought with a large enough effect; an effect the other way counts as inactive or inconclusive; note: nearly all actives have a fitted effect of over 65% in size). A digest of the protocol:
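Activators are scored by enhanced luminescence from CYP3A4 conversion of luciferin-PPXE (25uM, equal to KM) to luciferin, after 60 min at RT with an NADPH-regenerating system.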

Each structure is given as a SMILES string. Results filed as inconclusive are left out. The source made the active and inactive calls. Unless noted, calls come from the whole dose curve.

Chain of Nucleoprotein (Lymphocytic choriomeningitis virus (strain Armstrong)) (P09992 whole entry, looked up): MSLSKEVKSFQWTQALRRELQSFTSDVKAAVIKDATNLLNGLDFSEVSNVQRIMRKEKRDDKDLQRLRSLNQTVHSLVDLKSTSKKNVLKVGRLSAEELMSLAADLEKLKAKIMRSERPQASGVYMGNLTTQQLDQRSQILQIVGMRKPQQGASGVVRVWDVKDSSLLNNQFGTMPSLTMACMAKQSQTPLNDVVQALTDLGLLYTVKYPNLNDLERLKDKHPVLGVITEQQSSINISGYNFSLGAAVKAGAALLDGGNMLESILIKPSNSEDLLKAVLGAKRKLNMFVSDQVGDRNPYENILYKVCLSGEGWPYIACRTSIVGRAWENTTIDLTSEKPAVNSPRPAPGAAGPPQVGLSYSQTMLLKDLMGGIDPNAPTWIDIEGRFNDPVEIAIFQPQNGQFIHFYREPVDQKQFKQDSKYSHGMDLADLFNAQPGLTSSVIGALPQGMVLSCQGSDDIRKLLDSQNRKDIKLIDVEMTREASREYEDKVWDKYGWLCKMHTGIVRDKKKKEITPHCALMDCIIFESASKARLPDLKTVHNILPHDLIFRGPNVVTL
Chain of Alpha-galactosidase (Coffea arabica) (Q42656 whole entry, looked up): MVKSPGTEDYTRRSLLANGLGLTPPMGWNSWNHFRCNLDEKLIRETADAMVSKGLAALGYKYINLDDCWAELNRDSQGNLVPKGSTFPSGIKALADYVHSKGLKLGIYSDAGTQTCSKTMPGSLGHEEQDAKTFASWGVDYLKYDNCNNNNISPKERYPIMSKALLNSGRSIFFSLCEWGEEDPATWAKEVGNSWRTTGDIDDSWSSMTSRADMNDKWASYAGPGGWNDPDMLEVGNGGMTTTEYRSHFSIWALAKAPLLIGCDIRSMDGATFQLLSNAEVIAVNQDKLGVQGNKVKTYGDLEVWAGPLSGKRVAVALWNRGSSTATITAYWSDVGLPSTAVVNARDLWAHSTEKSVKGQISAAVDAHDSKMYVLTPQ
Chain of Cytochrome P450 3A4 (Homo sapiens) (P08684 whole entry, looked up): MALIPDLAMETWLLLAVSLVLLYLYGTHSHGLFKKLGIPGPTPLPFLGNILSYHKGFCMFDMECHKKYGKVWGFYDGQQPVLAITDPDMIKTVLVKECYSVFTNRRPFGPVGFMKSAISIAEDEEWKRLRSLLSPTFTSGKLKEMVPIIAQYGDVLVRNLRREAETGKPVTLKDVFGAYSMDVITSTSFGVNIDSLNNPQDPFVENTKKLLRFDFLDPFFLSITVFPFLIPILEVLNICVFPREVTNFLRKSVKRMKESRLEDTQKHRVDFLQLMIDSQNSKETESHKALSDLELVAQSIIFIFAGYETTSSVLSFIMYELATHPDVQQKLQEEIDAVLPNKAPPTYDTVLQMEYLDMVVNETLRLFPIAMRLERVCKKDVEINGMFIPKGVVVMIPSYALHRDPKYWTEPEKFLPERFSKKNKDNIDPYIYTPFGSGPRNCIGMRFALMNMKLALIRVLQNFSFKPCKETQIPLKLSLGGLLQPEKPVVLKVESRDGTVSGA

As for `O=C(O)c1ccccc1C(=O)Nc1ccc(-c2ccccc2)cc1`, the parasite growth, % of DMSO control in test [1] worked out at 93.6%. The parasite growth, % of control (lower = inhibition) in test [2] was found to be 82.2%. In test [3], this molecule displayed a growth, % of control of 87.2%. The Potency entry in [4], in test [5], in test [6], in test [7], in test [8] and in [9] was “inactive” throughout.

For the molecule `CCCc1c(OCCCOc2ccc(OCC(=O)O)cc2)ccc(C(C)=O)c1O`, the molecule was classed as inactive in test [10], in [11] and in test [13]. Further, the Potency result in test [12], in [4], in test [5], in test [6], in [7] and in test [8] was “inactive” each time. The activity change, negative = inhibition in [9] is -13.9%.

`NC(=O)[C@@H](CCC(F)(F)F)N(Cc1ccc(-c2ncon2)cc1F)S(=O)(=O)c1ccc(Cl)cc1`: the Potency result in test [4], in test [5], in [6], in test [7] and in test [8] was “inactive” each time. The activity change, negative = inhibition in [9] is -47.2%.

Consider `C[Se]CCC(N)C(=O)O` (stereo unspecified), for which the Potency entry in test [4], in test [5], in test [6], in [7] and in test [8] was “inactive” in each case. Moreover, the activity change, negative = inhibition in [9] is -2.1% [at 114 µM].

As for `Oc1ccc(-c2nc(-c3ccc(F)cc3)c(-c3ccncc3)[nH]2)cc1`, the Potency in test [14] is 1000 nM (active). Besides, the Potency result in test [15], in test [4], in test [5], in test [6], in test [7] and in test [8] was “inactive” throughout. Besides, the call in test [10], in [11] and in test [13] was inactive.

In the case of `CCCCS(=N)(=O)CCC(N)C(=O)O` (stereo unspecified), the Potency entry in test [12], in test [4], in test [5], in test [6], in test [7] and in test [8] was “inactive” in each case. Moreover, the Potency result in [9] was “inactive”. The molecule was classed as inactive in [13].

Consider `Cc1coc2c1C(=O)C(=O)c1c-2ccc2c1CCCC2(C)C`, for which the Potency result in [4], in test [5], in test [6], in [7] and in test [8] was “inactive” in each case. Moreover, the activity change, negative = inhibition in test [9] was -20%.

Take `CCOC(=O)C1=C(N)Oc2ccc(Br)cc2C1C(C#N)C(=O)OCC` (stereo unspecified): the Potency result in test [4], in test [5], in test [6], in test [7] and in test [8] was “inactive” each time. The activity change, negative = inhibition in test [9] was -18.1%.

`COC(=O)[C@H](c1ccccc1Cl)N1CCc2sccc2C1`: the Potency result in test [4], in test [5], in test [6], in test [7] and in [8] was “inactive” each time. Also, the activity change, negative = inhibition in [9] is -28.2%.

Take `CC(C)C[C@@H](N)[C@H](O)C(=O)N[C@H](C(=O)N[C@H](C(=O)N[C@@H](CC(=O)O)C(=O)O)C(C)C)C(C)C`: the Potency entry in test [4], in test [5], in test [6], in [7] and in test [8] was “inactive” in each case. Moreover, in [9], the activity change, negative = inhibition was -14%.

`CCCCC(F)(F)[C@@]1(O)CC[C@H]2[C@H](CC(=O)[C@@H]2CCCCCCC(=O)O)O1`: the Potency entry in [4], in [5], in test [6], in test [7], in [8] and in [9] was “inactive” in each case.

Consider `O=C1NC(=O)/C(=C/c2ccc(-c3ccc(F)cc3O)o2)S1`, for which the call in test [13] was inactive. In addition, the Potency entry in test [4], in test [5], in test [6], in test [7], in [8] and in test [9] was “inactive” in each case.
